NCOA1 inh = inhibits human SRC1 coactivator; Q15788; HEK293 GAL4-SRC1 luciferase reporter, luminescence; inhibition, % at 3.6 µM; 0.12% of 360,000 active; AID 588354;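 active = inhibition above the campaign mean plus 3 SD, with each screening campaign given its own cutoff, cut at about 60% in these data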;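 also: 0% = DMSO treated cells and 100% = gossypol at 36 µM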
SRC2 inh = human SRC2 (NCOA2) inhibition. AID 651957. inhibition, % at 9 µM. 0.17% of 370,000 active. HEK293 GAL4-SRC2 luciferase reporter, luminescence;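 active = inhibition above the mean inhibition of all tested compounds plus 3 SD, set per campaign, cut at about 52% in these data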;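 also: 0% = DMSO treated cells and 100% = cells given Gossypol at 36 µM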
Gli-Sufu block = Gli-Sufu pathway antagonism | Sufu-KO-LIGHT fibroblasts, Gli luciferase reporter luminescence | inhibition, % at 5 µM | 0.74% of 340,000 active | AID 588413;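 active = inhibition above about 55%, limit read from the data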;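 also: 0% = DMSO-treated cells and 100% = wells with medium but no cells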
NR2F2 inh = inhibitors of human COUP-TFII (NR2F2). P24468. HEK293T NGFI-A luciferase reporter, luminescence. inhibition, % at 8.6 µM. 0.7% of 370,000 active;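 active = inhibition above a per-plate cutoff, mean inhibition of test wells between control levels plus 3 SD, cut at about 38% in these data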;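 also: cells cotransfected with COUP-TFII expression vector driving the NGFI-A reporter; 0% = median of COUP-TF2 test wells and 100% = reporter-only cells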
NCOA3 inh = inhibits human SRC3 coactivator; inhibition, % at 3.6 µM; 0.17% of 360,000 active; Q9Y6Q9; HEK293 GAL4-SRC3 luciferase reporter, luminescence;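 active = inhibition above a per-campaign cutoff, the mean of all compounds plus 3 SD, cut at about 60% in these data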;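 also: 0% = DMSO-treated cells and 100% = gossypol-treated cells at 36 µM; higher means less SRC3-driven luciferase light from the GAL4 reporter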
LRH-1 inv ag = suppresses constitutive activity of human LRH-1. 0.13% of 360,000 active. AID 602396. inhibition, % at 3.6 µM. HEK293T StAR-luciferase reporter, LRH-1 transfected, 24 h. O00482;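 active = inhibition above the mean inhibition of all tested compounds plus 3 SD, cut at about 73% in these data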;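 also: 0% = DMSO wells and 100% = reporter-only cells lacking LRH-1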
VP16 Luc counter = inhibits VP16 reporter, flagging COUP-TFII antagonist hits. shares compounds with NR2F2 inh. HEK293 Gal4-VP16 luciferase reporter, luminescence. inhibition, % at 8.5 µM. 25% of 2,500 active. AID 687007; in the data active = inhibition above about 13%
NR2F2 inh conf = confirmation of human COUP-TFII (NR2F2) inhibitors; shares compounds with NR2F2 inh; HEK293 NGFI-A luciferase reporter, luminescence; inhibition, % at 8.5 µM; 45% of 2,500 active; AID 687008;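 active = mean inhibition over three repeats above a set limit taken from the earlier primary screen, cut at about 38% in these data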;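 also: 100% = cells given the luciferase reporter alone without the COUP-TF2 vector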
An asterisk follows results filed as active; . = no result given. The list is not random: actives were taken first. Their share in the collection is about 1.3%.

SMILES	NCOA1 inh	SRC2 inh	Gli-Sufu block	NR2F2 inh	NCOA3 inh	LRH-1 inv ag	VP16 Luc counter	NR2F2 inh conf
Cc1ccc(CNC(=O)CN(c2ccc(C)cc2)S(=O)(=O)c2c(C)nn(C)c2C)cc1	11.5	-2.0	11.1	-12.2	-17.9	-0.2	.	.
COc1ccc(/C=C/c2nc3ccccc3n2C)cc1	6.5	58.4*	44.7	63.7*	26.8	-31.2	7.0	39.4*
CCCC[C@H]1C2CC(OC(=O)Nc3cc(C)cc(C)c3)C(C2)[C@H]2CCCCN21 (stereo partly specified)	.	5.5	.	-14.4	.	.	.	.
O=C(Nc1ccccn1)c1ccc(Cl)c(S(=O)(=O)N2CCc3ccccc32)c1	2.5	32.8	3.4	45.1*	-28.7	-27.4	-2.7	22.0
CCn1c(=O)n2n(c1=O)[C@]1(C=C(C)C2)CN(Cc2ccc(OC)cc2OC)C(NC(=O)c2ccccc2)=N1	.	.	.	-10.3	.	.	.	.
O=C(NCc1cccnc1)C1CCC(c2ccc(Cl)cc2)CC1 (stereo unspecified)	15.2	10.7	1.5	40.5*	18.5	26.1	-2.6	55.4*
COc1ccc(C(=O)Nc2ccccc2N2CCN(C(=O)C(C)C)CC2)cc1Cl	6.2	-14.2	5.7	7.9	-8.5	14.3	.	.
OC(c1ccc(F)cc1)c1nc(-c2ccncc2)cs1 (stereo unspecified)	16.4	-12.6	.	41.8*	23.2	16.6	-0.9	23.3
O=C1CC/C=C\C[C@@H](CC(=O)N(CCO)Cc2ccccc2)C(=O)NC[C@@H](c2ccccc2)O1	-6.2	-23.8	-3.3	0.7	-5.5	-5.6	.	.
O=C(CCS(=O)(=O)c1ccccc1)Nc1cc(Cl)ccc1F	.	0.2	.	2.3	.	.	.	.
CCN=C1NN=C(c2cc(C)n(Cc3ccco3)c2C)CS1	51.5	71.3*	71.2*	72.9*	61.7*	30.5	20.8*	91.5*
O=C(CSc1nc2ccccc2nc1N1CCCCC1)N1CCN(S(=O)(=O)c2cc(Cl)ccc2Cl)CC1	.	-24.3	.	4.9	.	.	.	.
CN=C1S/C(=C/c2cc(C)n(Cc3ccccc3)c2C)C(=O)N1C	.	.	.	-33.0	.	.	.	.
O=C(Nc1ccc(Oc2ccccc2)cc1)c1ccc2sc([C@H]3C[C@H](O)[C@@H](CO)O3)nc2c1	32.1	28.2	.	73.8*	5.4	37.9	-22.1	46.0*
Cc1ccc2c(c1)sc(-c1ccc(N(C)C)cc1)[n+]2C	-29.6	-19.7	55.6*	57.5*	-55.4	16.2	-24.9	52.9*
O=C(NCc1cccnc1)/C(=C\c1ccc(-c2ccc(Br)cc2)o1)S(=O)(=O)c1ccccc1	49.0	51.6	4.5	55.9*	83.8*	61.4	43.9*	48.4*
Cc1cc(NC(=O)COC(=O)CNS(=O)(=O)c2c(F)cc(F)cc2Br)no1	11.6	-13.4	5.2	85.2*	-1.2	-15.5	-1.4	-12.5
O=C1CN(C(=O)NCCC(=O)NC2CCCCC2)c2ccccc2N1	-2.3	-21.6	-15.7	2.0	2.7	1.3	.	.
Cc1cc(N2CCN(S(=O)(=O)c3ccc(Cl)cc3)CC2)c2ccccc2n1	-4.3	16.8	32.9	40.9*	10.7	-2.5	-1.3	13.7
CCOc1cccc(-c2c(C(=O)N/N=C(\C)c3ccncc3)nnn2-c2nonc2N)c1	-7.3	-3.0	-1.5	-8.4	10.0	6.5	.	.
C=CS(=O)(=O)N(Cc1ccc(F)cc1)C(=C)C(=O)OC	.	33.5	.	67.8*	.	.	16.7*	17.1
CSc1nc2nc3c(cc2c(=O)n1-c1ccccc1C)CCCC3	12.5	23.4	30.2	41.5*	25.8	34.8	3.8	28.8
Cc1ccc(C)c(-c2nc3cc(N)ccc3o2)c1	-13.6	55.1*	11.8	41.6*	-8.2	-17.5	0.8	-17.7
CSc1ccccc1CNc1nc(NCC2CC2)nc2ccsc12	2.0	19.7	.	52.8*	5.8	36.6	5.1	24.5
CCOC(=O)Cn1cc(CN2CCS(=O)(=O)N(Cc3ccc(C)cc3)C(C(=O)OC)C2)nn1 (stereo unspecified)	.	-1.4	.	-23.2	.	.	.	.
SMILES	NCOA1 inh	SRC2 inh	Gli-Sufu block	NR2F2 inh	NCOA3 inh	LRH-1 inv ag	VP16 Luc counter	NR2F2 inh conf
CCN(CC)S(=O)(=O)c1ccc(NC(=O)c2ccc(CN3CCOCC3)cc2)cc1	12.2	8.4	9.5	70.8*	18.9	43.5	7.8	64.2*
COc1cc(CNCc2ccncc2)cc(Br)c1OCc1ccccc1F	8.4	24.4	28.9	45.9*	8.5	29.8	3.3	27.7
Cc1nc(SCc2cccc(C(=O)O)c2)nc2c1CCCC2	-48.5	53.1*	-4.6	51.8*	-46.8	-42.8	22.6*	4.0
Cc1cc(C(=O)NCC2COc3ccccc3O2)c2ccccc2n1 (stereo unspecified)	9.8	-19.1	7.4	38.3*	18.6	-3.6	4.4	4.7
CCc1ccccc1NC(=O)Nc1cccn(Cc2ccccc2F)c1=O	-17.4	-23.4	-8.8	9.7	4.1	-9.2	.	.
C=CCN1[C@H](C#N)[C@@H](c2ccc(C#Cc3cccc(OC)c3)cc2)[C@H]1CO	.	8.1	.	11.2	.	.	.	.
COC(=O)[C@]1(C)CCC[C@@]2(C)C3CC[C@@]4(C)C[C@]3(CCC21)CC(=O)N4 (stereo partly specified)	-2.9	-8.4	29.5	4.2	14.3	18.9	.	.
COc1ccc2cc3c(N)nn(C(=O)c4ccccc4Cl)c3nc2c1	74.1*	39.0	-22.5	45.2*	60.4	50.3	23.0*	35.9
CC(C)(C)c1ccc(-c2noc(CCC(=O)NCc3ccco3)n2)cc1	3.3	63.3*	70.1*	38.1*	14.7	37.2	25.4*	57.2*
CCOc1ccc(CCNC(=O)c2cc3sccc3n2Cc2ccccc2)cc1OCC	.	.	.	40.1*	.	.	-5.2	17.6
CC(C)N1Cc2nnn(Cc3ccc(F)cc3)c2-c2cc(F)ccc2S1(=O)=O	.	1.2	.	1.3	.	.	.	.
COC(=O)[C@@H](NC(=O)NCc1ccc(F)cc1)C(C)C	-0.7	-1.8	0.1	-9.1	2.6	3.9	.	.
COCCn1c(C)cc(C2=NNC(=Nc3ccc(OC)cc3)SC2)c1C	-17.9	.	-2.1	.	-13.2	13.9	.	.
O=C1C=CC2C3C(=O)N(c4ccccc4)C(=O)C3C1N2Cc1ccccc1 (stereo unspecified)	22.0	74.8*	-12.0	60.1*	13.3	24.2	16.9*	5.1
O=C(NCc1cccnc1)/C(=C/c1ccc(-c2cccc(C(F)(F)F)c2)o1)NC(=O)c1ccccc1	4.5	4.6	-6.4	10.8	16.9	-4.2	.	.
CCC(C)[C@H]1CNC(=S)N1CCc1cccc2ccccc12 (stereo partly specified)	-7.0	29.3	5.6	6.1	-5.2	-4.9	.	.

Compound activity deposited in PubChem by several laboratories.
